Among all 350,000 compounds or so, about 9,900 (2.8%) were called active. Where a call stands in place of a potency, no number is given. Roughly 15% stayed inconclusive and do not appear here. Only a selection was taken, and actives are over-represented in it overall. Unmarked numbers belong to inactive results. Calls follow the shape of the dose curve; as a rule, active = well fitted activation curve with a large enough effect; inconclusive = small, poorly fitted or top-dose-only effect; inactive = no such curve, though single readings can be large or run the other way.
Potency is read from the fitted curve at half-maximal effect.

This test can be described thus: A quantitative high throughput screen for small molecules that induce DNA re-replication in MCF 10a normal breast cells. Also: nearly all actives have a fitted effect of over 50% in size. The note with it: MCF 10A DNA re-replication, Hoechst nuclear intensity, 48 h; series mostly up to 46.1 µM.
For the compound `CCn1nc(C)c(/C=N/NC(=O)Cc2ccc(Cl)cc2)c1C`, the Potency result is “inactive”.
Same read-out and setting: as for `CC/C(=C(/c1ccccc1)c1ccc(OCC[N+](C)(C)C)cc1)c1ccccc1`, the entry is “inactive”.
Still for that read-out and setting: as for `CCOC(=O)N/N=C/c1cn(Cc2ccccc2Cl)c2ccccc12`, the entry is “inactive”; as for `NC(=O)c1ncn([C@@H]2O[C@H](CN=C3NS(=O)(=O)c4ccccc43)[C@@H](O)[C@H]2O)n1`, “inactive”.
For the compound `Cc1ccccc1-c1cc(C(=O)NCC2CC2)n(CC2CC(c3cccnc3)=NO2)n1` (centres undefined), the Potency entry is “inactive”.
The same measure, in the same setting: as for `COc1ccc(OC)c(NC(=O)CCN2CCC(C)CC2)c1`, the figure is 5.17 µM (active).
Still for that read-out and setting: as for `COc1ccc(NC(=O)C(=O)NCC(=O)Nc2cccc(C(F)(F)F)c2)cc1`, the entry is “inactive”; as for `CC1CC(=O)Nc2ccccc2N1C(=O)COc1ccc2cc(Br)ccc2c1` (centres undefined), “inactive”; as for `CC(C)Cc1nnc(N)s1`, “inactive”.
The same measure, in the same setting: as for `COc1ccc(OC)c(C(=O)c2ccc(Cl)cc2)c1`, the entry is “inactive”; as for `CC(NCC(=O)Nc1ccccc1C(=O)NC1CC1)c1ccccc1Cl` (centres undefined), “inactive”.
On to `O=C(OCCOc1ccccc1F)c1cc(S(=O)(=O)N2CCOCC2)ccc1F`, for which the Potency result is “inactive”.
Same read-out and setting: as for `O=C(Nc1ccc(N2CCOCC2)cc1)c1cccc(S(=O)(=O)N2CCOCC2)c1`, the entry is “inactive”.
The same measure, in the same setting: as for `Cc1nc(Nc2ccccc2C)c2cnn(C)c2n1`, the entry is “inactive”.
The same measure, in the same setting: to `Cn1c(Cc2cccc3ccccc23)nnc1SCC(=O)N1CCN(c2cccc(Cl)c2)CC1` belongs 13 µM (active).
In the case of `CCc1[nH]nc(C(=O)N2CCCC(CO)(Cc3ccc(F)cc3F)C2)c1C` (centres undefined), the Potency entry is “inactive”.
Still for that read-out and setting: to `Cc1noc(C)c1C(=O)N1CCOCC1` belongs “inactive”; to `S=C(Nc1cccc(Cl)c1)Nc1ccc2cn[nH]c2c1`, “inactive”.
Same read-out and setting: to `O=C(Cc1ccc(Cl)cc1)c1ccccc1` belongs “inactive”; to `COC1C(CO)OC(n2cnc3c(=S)nc(N)[nH]c32)C1O` (centres undefined), “inactive”; to `CC(C)n1c(-c2cccs2)nc2ccccc21`, “inactive”.
Still for that read-out and setting: as for `O=C(CCCOc1ccccc1)NNC(=O)c1ccc(Cl)cc1`, the entry is “inactive”; as for `Cc1ccc(-c2n[nH]c(=S)n2/N=C/c2cc3c(cc2[N+](=O)[O-])OCO3)cc1`, “inactive”.
On to `O=c1cc(N2CCN(Cc3ccccc3)CC2)c(-c2ccccc2)n[nH]1`, for which the Potency result is “inactive”.
As for `C=CC[C@@H](CC(=O)N[C@H](CO)Cc1ccccc1)C(=O)N[C@H](C)COC(=O)[C@@H](CC=C)Cc1ccc(F)cc1`, the Potency entry was “inactive”.
The same measure, in the same setting: as for `CN(C(=O)c1cccc(NC(=O)Cc2ccc(NC(=O)C3CCN(C(=O)C4CCCCC4)CC3)cc2)c1)C1CCC1`, the entry is “inactive”; as for `Cc1cc(=O)n2[nH]c(-c3cccc(Cl)c3)cc2n1`, “inactive”.
Still for that read-out and setting: to `Cc1ccc(C(C)C)cc1OCC(=O)Nc1ccccc1N1CCCC1` belongs 20.6 µM (active); to `CCC1S/C(=N/N=C/c2ccco2)NC1=O` (centres undefined), “inactive”; to `CCOC(=O)c1cnc(-n2nc(C)cc2C)nc1Nc1cccc(C(C)=O)c1`, “inactive”.
As to `CC1CCN(C(=S)c2cccc(O)c2)CC1`, the Potency is 1.46 µM (active).
For `COc1ccc(C(=O)OC(C)C(=O)NC2CCCC2)cc1S(=O)(=O)N1CCOCC1` (centres undefined), the Potency entry was “inactive”.
On the same count and under the same terms, as for `COC(=O)C1=C(C)NC(=S)NC1c1ccc(OCC(=O)N2CC(C)OC(C)C2)c(OC)c1` (centres undefined), the entry is “inactive”; as for `COc1ccc(NC(=O)CSc2nnc(C3CC3)n2C)cc1S(=O)(=O)N1CCCCC1`, “inactive”.
Same read-out and setting: as for `COc1cc(NC(=O)c2cncc(-c3ccc(C#N)cc3)c2)cc(C(=O)Nc2cccc(C(F)(F)F)c2)c1`, the figure is 13 µM (active); as for `Cc1ccc(Cc2nc(-c3cccc(C)c3)no2)cc1`, “inactive”.
The same measure, in the same setting: as for `CCOc1cc(C=NNC(=O)CCCC(=O)NN=Cc2ccc(O)c(OCC)c2)ccc1O`, the entry is “inactive”; as for `COc1ccc(NC(=O)/C(N=Nc2cccc(S(=O)(=O)Nc3ccc(SC(F)F)cc3)c2)=C(\C)O)cc1`, “inactive”.
Consider `N/C(=N\OC(=O)N1c2ccccc2Sc2ccccc21)c1ccc(Br)cc1`, for which the Potency is 5.17 µM (active).
Consider `Cc1cc(C)cc(OCc2nnc(SCC(=O)Nc3ccccc3)o2)c1`, for which the activity, positive = re-replication was -182% [at 0.0737 µM].
With `COc1cccc(NC(=O)COC(=O)c2ccc3ccccc3n2)c1`, the Potency entry is “inactive”.
On the same count and under the same terms, to `Cc1ccc(Nc2c(O)nc[nH]c2=O)cc1C` belongs “inactive”; to `Cc1ccc(S(=O)(=O)N2CCCCC2)cc1NC(=O)CCNC(=O)c1ccccc1`, “inactive”.
For the compound `CC(C)=CCc1c(O)c(CC=C(C)C)c2occ(-c3ccc(O)cc3)c(=O)c2c1O`, the Potency was 9.2 µM (active).
Same read-out and setting: as for `COc1cc(OC)cc(-c2c(-c3ccc(F)cc3)c3cc(-c4ccc5cc[nH]c5c4)ccc3n2C)c1`, the entry is “inactive”; as for `COC(=O)Cc1nc2c(N)nc(N)nc2[nH]c1=O`, “inactive”; as for `COc1ccc(C(C(O)C(=O)c2c[nH]c3ccccc23)N2CCN(c3ccccc3)CC2)cc1` (centres undefined), “inactive”.
Same read-out and setting: as for `Cc1nc(-c2ccccc2)sc1C(=O)/C=C/N(C)C`, the entry is “inactive”; as for `CCN(CC)CCCC(C)n1c2nc(=O)[nH]c(=O)c-2nc2cc(Cl)ccc21` (centres undefined), “inactive”.
Same read-out and setting: as for `COc1cc(/C=N/NC(=O)c2ccccc2)ccc1OS(=O)(=O)c1ccccc1`, the entry is “inactive”; as for `CC(=O)Nc1ccc(C(=O)N(C2=NC(C)CS2)c2ccc(Cl)cc2)cc1` (centres undefined), 5.17 µM (active); as for `CC(=C/c1ccccc1)/C=N/NC(=O)c1cc(C)oc1C`, “inactive”.
As for `O=C(c1ccc2c(c1)C(=O)N(Cc1ccncc1)C2=O)N1CCN(S(=O)(=O)c2ccc(OC(F)(F)F)cc2)CC1`, the Potency entry was “inactive”.
For `COc1ccc(-c2oc(/N=C/N3CCCC3)c(C#N)c2-c2ccc(OC)cc2)cc1`, the Potency entry was “inactive”.
Still for that read-out and setting: to `O=C1NC(c2ccccc2)Cc2ccncc21` (centres undefined) belongs “inactive”.
Still for that read-out and setting: as for `CC(C)c1ccc(C=NNc2ccc([N+](=O)[O-])cn2)cc1`, the figure is 6.51 µM (active).
Regarding `COc1cccc2sc(N(CCCN(C)C)C(=O)CCS(=O)(=O)c3ccccc3)nc12`, the Potency is 6.51 µM (active).
Take `Cc1ccc(S(=O)(=O)N2C3C=CC(C3)C2C(=O)O)cc1` (centres undefined): the Potency result is “inactive”.
Same read-out and setting: as for `COc1ccc(/C=C/C(=O)OCC(=O)N2CCN(S(=O)(=O)c3ccc(C)cc3C)CC2)cc1OC`, the entry is “inactive”; as for `NC(=O)c1ncn([C@@H]2O[C@H](CNCc3cnc(N4CCOCC4)s3)[C@@H](O)[C@H]2O)n1`, “inactive”; as for `CN1CCN(CC(O)COCc2ccc3c(c2)OCO3)CC1` (centres undefined), 20.6 µM (active).
Same read-out and setting: to `CCc1ccc2c(c1)C(c1ccc([N+](=O)[O-])cc1)=NNC(c1ccccc1)=N2` belongs “inactive”.
On to `Cc1ccc(S(=O)(=O)N2CCN(C(=O)COC(=O)/C=C/c3cccc(Cl)c3)CC2)c(C)c1`, for which the Potency result was “inactive”.
On to `COc1ccc(CCNC(=O)COC(=O)Cc2cccc(F)c2)cc1`, for which the Potency result was “inactive”.
In the case of `CC(C)Sc1nnc([C@H](Cc2ccccc2)NC(=O)OC(C)(C)C)o1`, the Potency entry is “inactive”.
On the same count and under the same terms, to `CC1CN(C(=O)c2ccc([N+](=O)[O-])s2)CC(C)O1` (centres undefined) belongs “inactive”; to `CCOc1cc(-c2cc(-c3ccc(NC(C)=O)cc3)nc(N)c2C#N)ccc1O`, 18.4 µM (active); to `O=C(CNC(=O)c1ccccc1Br)NNC(=O)c1cccs1`, “inactive”.
The same measure, in the same setting: to `CCOC(=O)C1=C(CC)Nc2ccccc2N=C1NC(=O)c1cccc(S(=O)(=O)N2CCCC2)c1` belongs 23.1 µM (active); to `COC(=O)[C@@]1(C)[C@H]2C(=O)N(Cc3ccccc3)C(=O)[C@H]2[C@H]2CN=C(SCC3CC3)N21`, “inactive”; to `CCOCCCNC(=O)c1cc2c(=O)n3ccccc3nc2s1`, “inactive”.
Same read-out and setting: to `Cc1c(C(=O)N/N=C/c2ccccc2)[nH]c2c([N+](=O)[O-])cccc12` belongs 4.11 µM (active).
Consider `COc1cc(C(=O)N2CCN(S(=O)(=O)c3ccc(C(C)C)cc3)CC2)ccc1OCC(=O)N1CCOCC1`, for which the Potency result was “inactive”.
Same read-out and setting: to `O=C(CN1C(=O)C2C3CCC(C3)C2C1=O)Oc1ccc2ccccc2c1` (centres undefined) belongs “inactive”.
Same read-out and setting: as for `COc1ccc(CCC(=O)Nc2ccc(Cl)c(S(=O)(=O)N3CCOCC3)c2)cc1OC`, the entry is “inactive”; as for `CC(=O)n1cc([C@H]2C=C(C(=O)N3CCOCC3)O[C@@H](OCc3ccc(CO)cc3)C2)c2ccccc21`, “inactive”.
Still for that read-out and setting: to `O=S(=O)(Cc1ccc(Cl)cc1Cl)c1ccc(Cl)cc1` belongs 0.651 µM (active); to `CC(Nc1ccc([N+](=O)[O-])cc1[N+](=O)[O-])c1ccccc1` (centres undefined), “inactive”; to `C=C1CCC(N(O)c2cc(C)on2)C(=C)CCC2C1CC2(C)C` (centres undefined), “inactive”.
As for `COc1ccccc1NC(=O)C1CCCN1S(=O)(=O)c1ccc(Cl)cc1` (centres undefined), the Potency was 18.4 µM (active).
On the same count and under the same terms, to `COc1ccc(CN(C)C(=O)Cc2c[nH]c3ccccc23)c(OC)c1OC` belongs “inactive”; to `COc1ccc([C@H]2CC(=O)C=C(c3ccc(CO)cc3)C2)cc1`, “inactive”.
The same measure, in the same setting: to `O=C1CC(c2ccccc2)C(=O)N2C(=O)CC(c3ccccc3)C(=O)N12` (centres undefined) belongs “inactive”; to `O=c1oc2ccccc2cc1-c1cn(-c2ccccc2)c(=S)[nH]1`, 5.8 µM (active); to `CC[C@]12c3[nH]c4cc(CCC(=O)N(C)C)ccc4c3CCN1C(=O)[C@@H](CC(=O)NCc1ccco1)C[C@@H]2C(=O)N1CCN(C(=O)c2ccco2)CC1`, “inactive”.
On the same count and under the same terms, as for `CCCCOC(=O)Cn1c(=O)n(CC(=O)OCCCC)c2cc(C)ccc21`, the entry is “inactive”; as for `CN(CC(=O)Nc1ccc(F)cc1)C(=O)c1ccc(-c2ccc(Cl)cc2)o1`, “inactive”; as for `COCCN(Cc1ccccc1)C(=O)Cc1ccc(S(=O)(=O)N2CCOCC2)s1`, “inactive”.
For `CC(=O)Nc1ccc(-c2csc(NC(=O)Nc3ccccc3)n2)cc1`, the Potency was 20.6 µM (active).
Still for that read-out and setting: as for `COc1cc(C(=O)OCc2cc(=O)n3ccsc3n2)ccc1OC(C)C`, the entry is “inactive”; as for `Cc1ccnc(SCCn2c(Br)nc3c2c(=O)[nH]c(=O)n3C)n1`, “inactive”.
On to `COc1ccc(-c2cc3ccc(OCc4nn[nH]n4)cc3oc2=O)cc1`, for which the Potency entry is “inactive”.
Consider `O=C(COC(=O)/C=C/c1ccc2c(c1)OCO2)NC1CCS(=O)(=O)C1` (centres undefined), for which the Potency entry is “inactive”.
Same read-out and setting: to `CC1CCCCC1NC(=O)/C(C#N)=C/C=C/c1ccccc1[N+](=O)[O-]` (centres undefined) belongs 2.91 µM (active); to `O=C(N=C1SC2CS(=O)(=O)CC2N1c1ccccc1)c1ccccc1` (centres undefined), “inactive”; to `O=C(NC1CCCCC1)c1cc([N+](=O)[O-])ccc1N1CCOCC1`, “inactive”.
The same measure, in the same setting: as for `COc1ccc(S(=O)(=O)N2C[C@H]3CON(C)[C@H]3C[C@H]2c2cccc(Br)c2)cc1`, the entry is “inactive”; as for `Cc1ccc(C(=O)Nc2sc(Cc3ccc4c(c3)OCO4)c(C)c2C(N)=O)cc1`, 4.11 µM (active).
The same measure, in the same setting: as for `CCC(C(=O)N1CCN(S(=O)(=O)c2sc(C(=O)O)c(C)c2C(=O)O)CC1)c1ccccc1` (centres undefined), the entry is “inactive”; as for `COc1cc2c(cc1OC)CN(C(C)C(=O)Nc1cccc(S(=O)(=O)N3CCOCC3)c1)CC2` (centres undefined), “inactive”; as for `CC(=O)NC1=NN(C(C)=O)C(C)(CCS(=O)(=O)c2ccc(Cl)c(Cl)c2)S1` (centres undefined), “inactive”.
Regarding `Fc1ccccc1COc1cccc2cccnc12`, the Potency result is “inactive”.
The same measure, in the same setting: as for `O=C1OC(Cc2ccccc2)C(c2ccccc2)C1=O` (centres undefined), the entry is “inactive”; as for `COc1ccc(N(C(=O)c2snc(C(N)=O)c2N)C(C(=O)NC2CCCC2)c2ccc(C)o2)c(OC)c1` (centres undefined), 20.6 µM (active).

The values above are taken from PubChem BioAssay AID624296 (National Center for Advancing Translational Sciences (NCATS), 2012).
